Data as given in PubChem BioAssay (NCI).
“And” between values parts separate entries of the source, which are not always exact repeats. Identical values can stand only once. About 79,000 compounds went through this panel and 15% of them were active in at least one assay; those are over-represented in the sample as a whole. Unmarked numbers belong to inactive results. The source made the active and inactive calls. Rule as the data show it: active = growth inhibition above about 70%; inactive = the rest.

Tests used:
[1] = NCI Yeast Anticancer Drug Screen. Data for the rad50 strain (AID 155);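 also: 0% = growth of vehicle-only cultures of the same strain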; settings: S. cerevisiae rad50 strain growth inhibition; at 50.0 µM; stronger effect = higher value
Outline: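 Genetically altered yeast (DNA repair pathway); compound treatment; growth inhibition vs vehicle ctrl.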

[2] = NCI Yeast Anticancer Drug Screen. Data for the mec2-1 strain (AID 157); settings: S. cerevisiae mec2-1 strain, at 50.0 µM, stronger effect = higher value
Outline: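 Using mec2-1 yeast: add compound, measure growth, express inhibition versus vehicle-treated cultures.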

[3] = NCI Yeast Anticancer Drug Screen. Data for the sgs1 mgt1 strain (AID 161);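 also: 0% = growth of cultures given vehicle only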; settings: S. cerevisiae sgs1 mgt1 strain, at 50.0 µM, stronger effect = higher value
Outline: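 Percent growth inhibition was derived by comparing compound-exposed mutant yeast with vehicle-exposed cultures. The strain carries alterations in DNA damage repair.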

[4] = NCI Yeast Anticancer Drug Screen. Data for the cln2 rad14 strain (AID 165);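 also: 0% = growth equal to vehicle treated cultures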; settings: S. cerevisiae cln2 rad14 strain, at 50.0 µM, stronger effect = higher value
Outline: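 Yeast strain cln2 rad14, bearing defects in cell cycle control and DNA repair, serves as the test system; values reflect growth inhibition compared with vehicle.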

[5] = NCI Yeast Anticancer Drug Screen. Data for the bub3 strain (AID 167); settings: S. cerevisiae bub3 mutant strain, at 50.0 µM, stronger effect = higher value
Outline: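 Yeast carrying a defined mutation is treated with each compound, and growth is compared with that of vehicle-exposed cells to give inhibition.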

[6] = NCI Yeast Anticancer Drug Screen. Data for the mlh1 rad18 strain (AID 175); settings: S. cerevisiae mlh1 rad18 strain growth inhibition; at 50.0 µM; stronger effect = higher value
Outline: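 Steps: expose repair-defective yeast to compound; measure growth; express inhibition against vehicle-treated controls.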

SMILES | growth inhibition [1] | growth inhibition [2] | growth inhibition [3] | growth inhibition [4] | growth inhibition [5] | growth inhibition [6]
C=CCN(CC=C)C(Cc1ccccc1)c1ccccc1 (centres undefined) | 2.95% | -7.75% | -5.85% | -5.6% | 11.3% | -5.95%
CCCNP(=S)(NCCC)NCCC | 1% | -10.4% | 8.5% | -16.4% | 0% | 22%
Cc1nnc2n1-c1ccccc1C(=S)N1CSCC21 (centres undefined) | -22% | -0.25% | -24.7% | 8.15% | -6.7% | -0.45%
C[Si](C)(OC(=O)N(CCCl)CCCl)O[Si](C)(C)OC(=O)N(CCCl)CCCl | 14.8% | 1.05% | -33.6% | -11.4% | -31% | -45.6%
Cn1c(=S)[nH]n(CCOc2ccccc2)c1=S | -7.15% | -5.35% | -5.85% | -18.4% | 3.45% | -6.05%
c1ccc(CCN2CCOCC2)nc1 | 17.3% | 1.6% | -8.95% | 52% | 4.55% | 3.85%
O=C(O)C(F)(F)C(F)(Cl)C(F)(F)C(F)(Cl)C(F)(F)C(F)(Cl)C(F)(F)Cl (centres undefined) (tested in a mixture with another compound) | 8.45% and 43.4% | 28.8% and 18.4% | 37.4% and 41.1% | 9.7% and 27.6% | -2.15% and -2% | 35.5% and 30.5%
COc1ccc2[nH]cc(CN(C)C)c2c1 | 21.4% | -7.6% | -10.2% | 5.3% | -6.35% | 18.6%
C[C@]12CCC(=O)C=C1CC[C@H]1[C@@H]3CCC(=O)[C@@]3(C)CC[C@@]12F | -2.35% | -6.1% | 2.25% | -31.8% | -3.7% | -5.75%
Nc1ccccc1C(=O)Oc1ccccn1 | 7.45% | 8.9% | -0.8% | 13.6% | -8.85% | 6.35%
O=NN(CS(=O)(=O)O)c1ccccc1 | -5.9% | -3.05% | -1.6% | -29.2% | 6.4% | 0.4%
CCOc1ccc(P2(=S)SP(=S)(c3ccc(OCC)cc3)S2)cc1 (centres undefined) | -11.3% | -20.9% | -13.2% | 20% | 17.1% | -13.8%
COC(=O)C(N)Cc1ccc(OC)c(N(CCCl)CCCl)c1 (centres undefined) | 17% | -0.6% | -11.2% | 2.8% | 3% | 6.55%
CC1(C(=O)O)C2[Se]c3cc[se]c3C2C1(C)C(=O)O (centres undefined) | -2.5% | 9.8% | -8.15% | -20.8% | 1% | -4.7%
COc1cccc(C=C(C#N)C#N)c1 | 46.8% | 23.8% | 31.7% | 26.4% | 14.6% | 33.4%
COc1ccc(CCNCc2ccc3ccccc3n2)cc1OC | -0.35% | -10.5% | 7.2% | -16.4% | -11.5% | 7.5%
CC[C@]12C=CCN3CC[C@@]4(c5ccc(OC)cc5N(C)[C@H]4[C@@](O)(C(=O)OC)[C@@H]1OC(C)=O)[C@@H]32 | 30.7% | -6.5% | 18.3% | 19.8% | 20.9% | 8.35%
O=C(O)c1ccc(Cl)c(Cl)c1.[Ni] | -19.1% | -16.4% | -4.35% | -11.9% | -23.4% | -19.7%
CCOP(=O)(NC12CC3CC(CC(C3)C1)C2)OCC | -1.5% | 8.2% | -7.5% | 5.25% | 19.6% | -18.2%
CSCCC(NP(=S)(c1ccccc1)c1ccccc1)C(=O)O (centres undefined) | 17.4% | -3.1% | 0% | 16.9% | -1.8% | 9.5%

SMILES | growth inhibition [1] | growth inhibition [2] | growth inhibition [3] | growth inhibition [4] | growth inhibition [5] | growth inhibition [6]
NC(Cc1cc([N+](=O)[O-])ccc1CN(CCCl)CCCl)C(=O)O (centres undefined) | 41.5% | 29.8% | 42% | 19.5% | 40.1% | 39.6%
O=C(Cc1ccccc1)OCCBr | -8.95% | 4.65% | 0.95% | 15.1% | -16.2% | -2.05%
CC[CH2][Sn](=[O])[CH2]c1ccccc1 | 11.9% | 24.6% | 13.6% | 8.9% | 17.5% | -44.5%
CCCCC1(C(C)C)C(=O)NC(=O)N(C)C1=O (centres undefined) | -5.55% | 8.9% | 5.15% | -12.7% | 5.75% | 5.3%
O=C(O)C(=O)O.[Ti].[c-]1[c-][c-][cH-][c-]1.[c-]1[c-][c-][cH-][c-]1 | 23.9% | 14.9% | 29.6% | -54.7% | 24% | 29.7%
CN(c1ccccc1)[N+](=O)[O-] | -9.45% | -12.2% | -14.2% | -5.1% | -7.8% | -5.3%
O=[P+](O)c1cc2ccccc2c2ccccc12 | -33% | 17.2% | -4.75% | -46.2% | -10.9% | 1.35%
O=C(CC(=O)C(F)(F)F)c1ccco1 | 34% | -25.9% | -19.1% | -49.8% | -16.5% | -8.45%
CCCCCCCCCCOC(=O)CC(C)=O.CCCCCCCCCCOC(=O)CC(C)=O.[Ni+2] | -37.5% | -9.3% | -26.4% | -45.1% | 2.3% | -39%
[CH3][Sn]([CH3])([CH3])[O][N+](=O)[O-] | 25.6% | 2.65% | 44.6% | 2.55% | 48.7% | 18.9%
CCNCCC1(CC)C(=O)NC(=O)NC1=O | -22.2% | -16.8% | -27.4% | 2.2% | -43.7% | -10.6%
O=c1cc(O)c1=O | 23.2% | 18% | -6.05% | 14.9% | 16.8% | 31.9%
CCOC(CBr)OCC | 14.4% | -4.75% | 0.45% | -25.7% | 7.55% | 20.8%
COC(=O)/C=C/[C@@H]1[C@H](C)N1S(=O)(=O)c1ccc(C)cc1 (some centres undefined) | -9.7% | -11.3% | 11.7% | 6.95% | 13.9% | -23.5%
O=C(OC1CN2CCC1CC2)N(c1ccccc1)c1ccccc1 (centres undefined) | 2.35% | 0.25% | -4.1% | -4.75% | 3.5% | 13.3%
c1ccc(N2CCNCC2)cc1 (tested in a mixture with another compound) | -18.1% and 5.8% | 6.7% and -16.3% | -26.1% and -5.8% | -4% and -48.5% | 10.2% and 10.3% | -27.7% and -4.65%
COc1cccc2c1C(=O)c1c(O)c3c(c(O)c1C2=O)CC(O)(C(=O)CO)CC3OC1CC(N2CCOCC2C#N)C(O)C(C)O1 (centres undefined) | 86.7% (active) | 90.2% (active) | 88.9% (active) | 86.5% (active) | 88.2% (active) | 89.8% (active)
O=P(c1ccccc1)(c1ccccc1)c1ccccc1.O=P(c1ccccc1)(c1ccccc1)c1ccccc1.O=P(c1ccccc1)(c1ccccc1)c1ccccc1.O=P(c1ccccc1)(c1ccccc1)c1ccccc1.[Co+2].[O-][Cl+3]([O-])([O-])O | 22.7% | 3.45% | 17.9% | 20.9% | 13.8% | 16.3%
C1=CC(N2CCOCC2)CC1 (centres undefined) | -24.2% | 30.2% | 1.75% | -45.5% | -30.4% | 2.25%
